In general, inhibition refers to the share of the control response that was lost under treatment.

SMILES strings stand for the structures. Active and inactive are the calls of the source. How the calls were made is not given here.

This assay in a line: anti-respiratory syncytial virus activity – HEp-2 cells, set 2, counter-screen for VEEV inhibitor project (AID 651932). As to conditions: RSV cytopathic effect inhibition; series mostly up to 25 µM; inhibition: at the top concentration. (A counterscreen serves to expose hits that act by an unwanted route or on another target.)
On to `COc1ccc(NC(=O)c2cc([N+](=O)[O-])ccc2N=C2CN(C)CCN2C)cc1`, for which the “inhibition” value was 3.17% (inactive).

Regarding `CCN1CCN(C)CC1=Nc1ccc([N+](=O)[O-])cc1C(=O)Nc1ccccc1`, the “inhibition” value was 12.7% (inactive). Consider `CCN1CCN(Cc2nc3ccc([N+](=O)[O-])cc3c(=O)n2-c2ccccc2F)CC1`, for which the “inhibition” value is 11.3% (inactive). As for `CN1CCN(C)C(=Nc2ccc([N+](=O)[O-])cc2C(=O)Nc2ccccc2)C1`, the figure is 8.1% (inactive).

(Values after PubChem BioAssay AID651932 (Southern Research Specialized Biocontainment Screening …, 2012).)
